Measured values as given in PubChem BioAssay (NCI).
About 83,000 compounds went through this panel and 20% of them were active in at least one assay; those are over-represented in the sample as a whole.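 Plates (96-well) were seeded with cells, treated with compound at one concentration, and incubated for 48 hours before percent growth was determined.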 Active and inactive are the calls of the source. Rule for the calls: active = growth percent below 10; inactive = the rest.

Legend:
Assay in all cases: NCI-60 one-dose screen, 48 h (100 = growth as untreated, 0 = no growth, -100 = all killed)
Settings in all cases: 10 µM unless noted
BT-549 breast = tested on: BT-549 breast
MDA-MB-435 melanoma = tested on: MDA-MB-435 melanoma
SW-620 colon = tested on: SW-620 colon
MCF7 breast = tested on: MCF7 breast
HCT-116 colon = tested on: HCT-116 colon
HCC-2998 colon = tested on: HCC-2998 colon
KM12 colon = tested on: KM12 colon

Measured: growth

COc1cc2nc(-c3ccc(C(F)(F)F)cc3)cc(OCCCNCC3CCCO3)c2cc1OC (centres undefined)
active: MDA-MB-435 melanoma 5.88%
inactive: BT-549 breast 66.3% | SW-620 colon 16.3% | MCF7 breast 13% | HCT-116 colon 22.6% | HCC-2998 colon 54.4% | KM12 colon 27.3%

COc1cc(/C=C/C(=O)c2ccc(Cl)cc2)ccc1Oc1nc(NCCO)nc(N2CCOCC2)n1
inactive: BT-549 breast 100% | MDA-MB-435 melanoma 109% | SW-620 colon 72.4% | MCF7 breast 67% | HCT-116 colon 93.1% | HCC-2998 colon 100% | KM12 colon 106%

C/C(=C(/c1ccc(Cl)cc1)c1ccc(OCCN)cc1)c1ccc(C)cc1
inactive: BT-549 breast 117% | MDA-MB-435 melanoma 97.3% | SW-620 colon 93.5% | MCF7 breast 102% | HCT-116 colon 101% | HCC-2998 colon 111% | KM12 colon 103%

COc1ccc(-c2csc(N/N=C/c3c(-c4ccc(S(C)(=O)=O)cc4)nc4ccccn34)n2)cc1
inactive: BT-549 breast 115% | MDA-MB-435 melanoma 101% | SW-620 colon 107% | MCF7 breast 89.1% | HCT-116 colon 104% | HCC-2998 colon 115% | KM12 colon 103%

CCOC(=O)c1c(Nc2ccccc2)nn2c(-c3ccco3)c(C#N)cnc12
inactive: BT-549 breast 83.1% | MDA-MB-435 melanoma 93% | SW-620 colon 94.7% | MCF7 breast 83.2% | HCT-116 colon 92.5% | HCC-2998 colon 112% | KM12 colon 98.6%

CCN1C(=S)N(CC)C2C1NN=C1SC(c3ccccc3)=CC(=O)N12 (centres undefined)
inactive: BT-549 breast 106% | MDA-MB-435 melanoma 59% | SW-620 colon 111% | MCF7 breast 95.4% | HCT-116 colon 104% | HCC-2998 colon 111% | KM12 colon 94.3%

CS(=O)(=O)c1ccc(-c2nc3ccccn3c2-c2nc3ccc([N+](=O)[O-])cc3[nH]2)cc1
inactive: BT-549 breast 122% | MDA-MB-435 melanoma 94.5% | SW-620 colon 93.2% | MCF7 breast 85.2% | HCT-116 colon 97% | HCC-2998 colon 105% | KM12 colon 93.8%

O=[N+]([O-])c1ccc(O)c2ncccc12
inactive: BT-549 breast 61.4% | MDA-MB-435 melanoma 40% | SW-620 colon 25.7% | HCT-116 colon 21.4% | HCC-2998 colon 44.5% | KM12 colon 22.2%
active: MCF7 breast 9.13%

Cc1nc(-c2cc3ccccc3oc2=O)ccc1C(=O)/C=C/c1ccc(Cl)c(Cl)c1
inactive: BT-549 breast 108% | MDA-MB-435 melanoma 103% | SW-620 colon 101% | MCF7 breast 86.3% | HCT-116 colon 103% | HCC-2998 colon 107% | KM12 colon 103%

Cc1nc(-c2cc3ccccc3oc2=O)ccc1C(=O)/C=C/c1ccccn1
inactive: BT-549 breast 82.5% | MDA-MB-435 melanoma 70.8% | HCC-2998 colon 66.6%
active: SW-620 colon 1.33% | MCF7 breast 8.39% | HCT-116 colon -21% | KM12 colon 6.06%

O=C(CCN1C(=O)/C(=C/c2ccccc2F)SC1=S)N1CCOCC1
inactive: BT-549 breast 108% | MDA-MB-435 melanoma 80.8% | SW-620 colon 58.8% | MCF7 breast 30.1% | HCT-116 colon 81.9% | HCC-2998 colon 115% | KM12 colon 80.8%

CS(=O)(=O)c1ccc(-c2nc3ccccn3c2/C=N/Nc2nc(-c3ccc(Cl)cc3)cs2)cc1
inactive: BT-549 breast 103% | MDA-MB-435 melanoma 96.8% | SW-620 colon 113% | MCF7 breast 91.6% | HCT-116 colon 101% | HCC-2998 colon 125% | KM12 colon 112%

COc1cccc(NC2=CC(=O)C(C)=C(C)C2=O)c1
inactive: BT-549 breast 127% | SW-620 colon 102% | MCF7 breast 64.1% | HCT-116 colon 10.5% | KM12 colon 98.4%
active: MDA-MB-435 melanoma 7.25%

O=C(Oc1ccc2ccc(=O)oc2c1)c1ccc(Cl)cc1
inactive: BT-549 breast 101% | MDA-MB-435 melanoma 109% | SW-620 colon 102% | MCF7 breast 94% | HCT-116 colon 98.5% | HCC-2998 colon 102% | KM12 colon 108%

Cc1c(NC(=O)CSc2nc3sc4c(c3c(=O)n2-c2ccc(Cl)cc2)CCCC4)c(=O)n(-c2ccccc2)n1C
inactive: BT-549 breast 93.2% | MDA-MB-435 melanoma 88.3% | SW-620 colon 90.6% | MCF7 breast 77.3% | HCT-116 colon 107% | HCC-2998 colon 110% | KM12 colon 98.7%
